Data published in PubChem BioAssay (NCI).
The panel holds about 83,000 compounds, 20% with a hit somewhere; the sample as a whole holds those more often.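 48-hour exposure, single concentration, 96-well plates; percent growth endpoint where 0 means no net growth. Active: below 10.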 A number with no mark means an inactive call. The source made the active and inactive calls.

Tests used:
Test in all cases: NCI-60 one-dose screen, 48 h (100 = growth as untreated, 0 = no growth, -100 = all killed)
Details in all cases: 10 µM unless noted
[1] = system: NCI-H23 lung
[2] = system: NCI-H226 lung
[3] = system: NCI-H322M lung
[4] = system: HOP-62 NSCLC
[5] = system: NCI-H460 lung
[6] = system: HOP-92 NSCLC
[7] = system: NCI-H522 lung
[8] = system: A549/ATCC NSCLC
[9] = system: 786-0 renal
[10] = system: COLO 205 colon
[11] = system: DU-145 prostate
[12] = system: K-562 leukemia
[13] = system: MALME-3M melanoma
[14] = system: MDA-MB-231 breast
[15] = system: RXF 393 renal
[16] = system: SF-268 CNS
[17] = system: SF-295 CNS
[18] = system: SF-539 CNS
[19] = system: UACC-257 melanoma
[20] = system: M14 melanoma

Structure (SMILES)	growth [1] [%]	growth [2] [%]	growth [3]	growth [4]	growth [5]	growth [6]	growth [7]	growth [8]	growth [9]	growth [10]	growth [11]	growth [12]	growth [13]	growth [14]	growth [15]	growth [16]	growth [17]	growth [18]	growth [19]	growth [20]
COC(=O)[C@@H](C)C[C@H](Cc1ccc2ccccc2c1)NC(=O)c1csc([C@@H](C[C@H](C(C)C)N(C)C(=O)[C@@H](NC(=O)[C@H]2CCCCN2C)C(C)C)OC(C)=O)n1	41.7	80.2	68.6%	64.7%	24.2%	-5.09% (active)	22.2%	47.5%	26.5%	-37.9% (active)	46.6%	25.7%	63.1%	21.2%	49.1%	29.4%	56.7%	10.4%	77%	24.6%
Oc1ccc2c3c1OC1[C@@H](O)CC[C@@]4(O)[C@@H](C2)N(CC2CCC2)CC[C@]314 (stereo not given in full)	104	99.1	97.7%	107%	115%	86.8%	86.3%	98.9%	96.6%	113%	113%	94.7%	92.5%	114%	97.7%	105%	102%	103%	97.6%	103%
COc1cc2c(c(OC)c1OC)-c1ccc([O-])c(=O)cc1[C@@H](NC(C)=O)CC2.COc1cc2c(c(OC)c1OC)-c1ccc([O-])c(=O)cc1[C@@H](NC(C)=O)CC2.[Cu+2]	27.1	37.8	57%	27.4%	5.2% (active)	9.89% (active)	-24.5% (active)	45.1%	43%	9.04% (active)	4.95% (active)	2.76% (active)	52.5%	35.5%	13.4%	27.1%	18.7%	-17.2% (active)	45.1%	7.83% (active)
CNC(=O)Oc1cccc(C(F)(F)F)c1	108	90	125%	107%	114%	106%	95.2%	103%	105%	107%	128%	113%	140%	103%	146%	118%	130%	122%	102%	101%
COc1ccc2c(c1)c(-c1nc(-c3cn(C)c4ncccc34)cs1)cn2CCCCN1CCCCC1	15.3	56.6	-31.4% (active)	-78.5% (active)	-61.2% (active)	50.3%	-61.7% (active)	-56.4% (active)	-90.8% (active)	-71.7% (active)	7.63% (active)	-66.8% (active)	-73.9% (active)	-74.8% (active)	-80.1% (active)	-37.9% (active)	-50.1% (active)	-80.2% (active)	-68.3% (active)	-79.1% (active)
NC(N)=N/N=C\c1c[nH]c2ccc(Br)cc12	86.3	69.2	87.9%	83.5%	102%	37.9%	81%	92.5%	78.6%	84.5%	96.2%	74.6%	76.8%	101%	99%	64.6%	79.9%	84%	69.3%	94.1%
COC(=O)[C@@H](C)C[C@H](Cc1ccccc1)NC(=O)c1cccc([C@@H](C[C@H](C(C)C)N(C)C(=O)[C@@H](NC(=O)[C@H]2CCCCN2C)C(C)C)OC(C)=O)n1	38.9	68.1	47.6%	23.2%	7.05% (active)	53.7%	-22.2% (active)	14.2%	14.4%	-54.5% (active)	10.5%	7.86% (active)	77.9%	-4.66% (active)	46.1%	30.8%	6.28% (active)	2.03% (active)	49.7%	-10.9% (active)
CC[C@H](C)[C@H](NC(=O)[C@H]1CCCCN1C)C(=O)N(C)[C@H](C[C@@H](O)c1nc(C(=O)N[C@@H](Cc2ccccc2)C[C@H](C)C(=O)O)cs1)C(C)C	94.8	99	105%	82.4%	95.6%	57.8%	-18% (active)	87.1%	90.2%	83.6%	112%	42.1%	77.6%	95.2%	96.9%	88.2%	90.6%	83.6%	76.1%	64.5%
CC[C@H](C)[C@H](NC(=O)[C@H]1CCCCN1C)C(=O)N(C)[C@H](CC(=O)c1nc(C(=O)N[C@@H](Cc2ccccc2)C[C@H](C)C(=O)O)cs1)C(C)C	93.2	92.3	107%	77%	91%	49%	-9.54% (active)	94.8%	89.7%	82.8%	106%	32.2%	67.1%	88%	87.1%	84.2%	87.4%	75.8%	74%	57.9%
C[C@]12CCc3sc(-c4cccc(F)c4)nc3C1=CC[C@@H]1[C@@H]2CC[C@]2(C)C(=O)CC[C@@H]12	62.7	65.8	69.3%	50.5%	53.9%	74.3%	-36.5% (active)	55%	-10.1% (active)	44.5%	22.9%	7.01% (active)	37.6%	62%	-22.5% (active)	52.4%	-18.9% (active)	-33.4% (active)	77.4%	57.4%
COc1ccc([As]=[As]c2ccc(OC)c(NCS(=O)(=O)O)c2)cc1NCS(=O)(=O)O (stereo not given)	23.3	61.9	95.6%	39.7%	88.2%	-21.9% (active)	-32.9% (active)	69.4%	-46.4% (active)	2.8% (active)	43.1%	-2.74% (active)	-44.6% (active)	4.41% (active)	-17.9% (active)	17.8%	80%	2.54% (active)	27.6%	19.2%
CN(C)C1C(=O)C(C(N)=O)=C(O)C2(O)C(=O)C3=C(O)c4c(O)cccc4C(C)(O)C3CC12.[Cl][Sb]([Cl])[Cl] (stereo not given)	46.1	86.6	46.3%	45.8%	4.47% (active)	-5.57% (active)	4.59% (active)	26.1%	26.6%	96.5%	60%	22.9%	-21.2% (active)	79.1%	59.2%	29.7%	-3.24% (active)	20.9%	30.1%	37%
NC(=O)CNc1ccc([As]=[As]c2ccc(NCC(N)=O)cc2)cc1 (stereo not given)	62.2	49.4	83.5%	94%	83.2%	63.6%	2.53% (active)	81%	29.7%	76.8%	60.3%	19%	47.2%	30%	32.1%	24.6%	94%	0.244% (active)	37.2%	57.7%
COc1cccc2c1c(C(=O)C(=O)Nc1cc(C)no1)cn2Cc1ccc(F)cc1	78.8	75.5	94.7%	64.1%	71.3%	57.4%	72.5%	91.9%	64.1%	95.4%	74.2%	13.4%	69.3%	77.5%	77.4%	64.3%	73.6%	67.2%	81.4%	45.7%
COc1ccc(/C=C\c2cc(OC)c(OC)c(OC)c2)c(NS(=O)(=O)c2ccc(Cl)cc2)c1O	21.8	18.4	40.8%	49.8%	8.23% (active)	48.3%	-36% (active)	16.7%	25.5%	20.9%	-13.3% (active)	9.26% (active)	58%	8.54% (active)	37.2%	16.2%	0.936% (active)	2.9% (active)	39.1%	12.8%
